Screening data deposited in PubChem BioAssay by National Center for Advancing Translational Sciences (NCATS).
UDG counter = UDG inhibition counter-screen. 0.14% of 91,000 active. FRET deamination/UDG coupled assay, UDG read, 4 h. Potency, µM (series often up to 115 µM), hits mostly inhibitors. AID 1347430; further: nearly all actives have a fitted effect of over 65% in size
AID inh = activation induced cytidine deaminase inhibition. Potency, µM (series often up to 115 µM), hits mostly inhibitors. 0.32% of 91,000 active. AID deamination FRET fluorescence, UDG-coupled, 4 h. Q9GZX7; further: nearly all actives have a fitted effect of over 25% in size
Target sequence (Q9GZX7 whole entry, looked up): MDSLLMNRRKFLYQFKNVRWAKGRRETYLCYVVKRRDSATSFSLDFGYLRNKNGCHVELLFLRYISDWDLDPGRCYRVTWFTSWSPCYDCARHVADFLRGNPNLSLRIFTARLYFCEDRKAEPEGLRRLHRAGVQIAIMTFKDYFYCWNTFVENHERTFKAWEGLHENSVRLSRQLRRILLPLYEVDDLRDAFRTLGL
Each line names hits and unclear results; the compound was inactive in the other large screens; ! = not confirmed by another sample. Rows were chosen to be rich in hits. Some 0.4% of all compounds tested hit in one or more screens of this group. The call rests on the fitted dose curve; in most records, active means well fitted curve in the direction sought with a large enough effect; inconclusive means small, poorly fitted or top-dose-only effect, or another doubt; inactive means no such curve, though single readings can be large; an effect the other way counts as inactive or inconclusive.

Cc1ccc(NC(=O)Nc2nnc(N(C)Cc3ccccc3)s2)c(C)c1	none
CCOCCCn1c(=N)c(C(=O)NC(C)c2ccccc2)cc2c(=O)n3cccc(C)c3nc21 (centres undefined)	AID inh 22µM
NCC(O)c1ccc(O)c(O)c1 (centres undefined)	none
O=C(Nc1c(NC2CCCCC2)c2ccccc2oc1=O)c1ccccc1Cl	none
C=C(C)C1CCC2(COC(=O)CCC(=O)O)CC[C@]3(C)C(CCC4[C@@]5(C)CCC(OC(=O)CCC(=O)O)C(C)(C)C5CC[C@]43C)C12 (some centres undefined)	AID inh 28µM
CCn1cc(C(=O)OCC(=O)Nc2cccc(C(C)=O)c2)c(=O)c2ccc(C)nc21	AID inh 45µM
O=Cc1ccc(OCc2ccccc2Cl)cc1	none
O=C(OCC(=O)N1CCC(c2ccccc2)=N1)c1cc2c(s1)CCCC2	none
Cc1ccc2nc(Cl)c3cc(C(=O)N4CCCC(C)C4)sc3c2c1 (centres undefined)	AID inh 40µM
CSc1ccc(CN(C)C(=O)/C=C/c2cccs2)cc1	none
COc1ccc(-c2c3c(=O)n(C)c(=O)n(C)c3cn2-c2cccc(C)c2)cc1	none
COc1ccc(S(=O)(=O)Cc2ccc(C(=O)N3CCN(c4cc(C)ccc4C)CC3)o2)cc1	UDG counter 89µM, AID inh inconclusive
CCOc1ccc(CCNC(=O)c2nc(-c3cccc(F)c3)n3c2CCCCC3)cc1OCC	UDG counter inconclusive, AID inh 18µM
Cc1ccccc1OCC(O)CN(Cc1ccccc1)Cc1ccccc1 (centres undefined)	none
CCCS(=O)(=O)c1nc(S(=O)(=O)c2ccc(C)cc2)c(NCC)s1	none
CCCc1nn(C)c2c(=O)[nH]c(-c3cc(S(=O)(=O)Nc4ccccc4C)ccc3OCC)nc12	none
CC(C)NC[C@H](O)c1ccc(O)c(O)c1	AID inh 79µM!
COc1ccccc1OCC(=O)N1CCC(c2nc3ccccc3o2)CC1	none
Cc1cccn2c(=O)c3cc(C(=O)N(Cc4ccccc4)C(C)C)sc3nc12	AID inh 79µM
O=C(/C=C/c1cccc(Cl)c1)OC1CCCCC1=O (centres undefined)	none
CCNC(=O)C(C)NC(=O)CCNC(=O)N(C)Cc1ccccc1 (centres undefined)	none
Cc1ccc(Cl)cc1NC(=O)Nc1nnc(N(C)Cc2ccccc2)s1	UDG counter 89µM
O=S(=O)(NCCc1ccc(-n2cccn2)cc1)c1ccccc1	none
CCOc1ccc(CCNC(=O)c2noc(C)c2Cn2nc(C)cc2C)cc1OCC	none
CCC(NC(C)C)C(O)c1ccc(O)c(O)c1 (centres undefined)	AID inh 45µM
O=C(COC(=O)c1ccc(-c2nnc(-c3ccccc3)o2)cc1)c1ccc(F)cc1	none
Cc1cccn2c(=O)c3cc(C(=O)NC(C)c4ccccc4)c(=N)n(CCOCCO)c3nc12 (centres undefined)	none
CC(C)NCC(O)c1cc(O)cc(O)c1 (centres undefined)	none
Cc1ccc(C(C)C)c(OCC(=O)N2CCC(c3nc4ccccc4o3)CC2)c1	AID inh 40µM
COc1ccc(N(C)C(=O)c2cn(C3CCCCC3)c(=O)c3c2c2ccccc2n3C)cc1	UDG counter inconclusive, AID inh 40µM
Cc1cccc(-n2nnnc2C2(N3CCCC3)CCCC2)c1	none
Cc1ccc(NC(=O)Cc2ccc3c(c2)CCCC3)cc1	none
CCN(C(=O)c1cc2c(=O)n3cccc(C)c3nc2s1)c1ccc(C)c(C)c1	AID inh inconclusive
C=CCOc1ccc(/C=C(\C#N)c2nc3cc(C)c(C)cc3[nH]2)cc1OC	none
CC(C)c1cccc(C(C)C)c1NC(=O)/C=C/c1cccc(F)c1	none
COc1cc(NC(=O)c2cn(C3CCCC3)c(=O)c3c2c2ccccc2n3C)cc(OC)c1OC	none
Cc1ccc2cc(/C=C/C(=O)c3c(C)coc3C)c(Cl)nc2c1	none
CCCCCSc1nc2sc3c(c2c(=O)n1-c1ccccc1)CCN(C(C)=O)C3	AID inh 25µM
O=S1(=O)c2ccccc2N(Cc2ccc(Cl)cc2)c2ccccc21	AID inh 79µM
C=C(C)[C@@H]1CCC2(COC(C)=O)CC[C@]3(C)C(CCC4[C@@]5(C)CCC(=O)C(C)(C)C5CC[C@]43C)C12 (some centres undefined)	none
COC(=O)C1CCN(C(=O)Cn2nc(-c3cccs3)c3ccccc3c2=O)CC1	none
COc1ccc(C2=NN(C(=O)c3cccs3)C(c3ccc4nccnc4c3)C2)cc1 (centres undefined)	AID inh inconclusive
CCOC(=O)c1ccc(NC(=O)COC(=O)c2cn(CC)c3nc(C)ccc3c2=O)cc1	none
COc1cccc(C2CC(=O)Nc3ccsc32)c1OC (centres undefined)	none
COc1ccc(S(=O)(=O)N2CCn3cccc3C2c2cccs2)cc1C (centres undefined)	none
O=C(O)CCCC(=O)Nc1ccc(C(=O)N2CCCCCC2)cc1	none
